Structures can show the parent of a compound that is named as a salt.

This experiment has as its system Clostridium sporogenes DSM 1664. The experiment can be described thus: growth (OD595) fold change vs plate DMSO controls (fold change (ratio)); higher = more growth. Conditions: incubation time: 27 h, anaerobic, 37 °C. The procedure, abridged: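 Growth is expressed as the fold change relative to the median of the DMSO control wells on each plate. Cultures in mGAM were grown anaerobically in 96-well plates for 27 h at 37 °C, shaken, and read at 595 nm. Readings were blank-subtracted, corrected for compound background with 20 µM compound solutions in water, and converted to OD with a calibration factor of 5. Fold changes above 1.5 were set to NA, and each value is the mean of 2 biological replicates.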
For `CC(=O)S[C@@H]1CC2=CC(=O)CC[C@]2(C)[C@H]2CC[C@@]3(C)[C@@H](CC[C@@]34CCC(=O)O4)[C@H]12` [Spironolactone] (20 µM), the growth came to 1.1. For `COC(=O)C1=C(C)NC(C)=C(C(=O)OCCN2CCN(C(c3ccccc3)c3ccccc3)CC2)C1c1cccc([N+](=O)[O-])c1` (centres undefined) [Manidipine Dihydrochloride] (20 µM), the growth amounted to 0.816.

In the case of `CC(=O)NS(=O)(=O)c1ccc(NC(=O)c2ccccc2C(=O)O)cc1` [Phthalylsulfacetamide] (20 µM), the growth came out at 0.948. Consider `CN(C/C=C/C#CC(C)(C)C)Cc1cccc2ccccc12` [Terbinafine] (20 µM), for which the growth is 1.03. Regarding `Nc1nc2[nH]cnc2c(=S)[nH]1` [Tioguanine] (20 µM), the growth was 1.3. For the compound `CC(=O)OCC(=O)[C@@]12N=C(C)O[C@@H]1C[C@H]1[C@@H]3CCC4=CC(=O)C=C[C@]4(C)[C@H]3[C@@H](O)C[C@@]12C` [Deflazacort] (20 µM), the growth was 0.981. Then `CCCCOCCOCCOCc1cc2c(cc1CCC)OCO2` [Piperonyl butoxide] (20 µM), with 1.04; and `O=C(Cn1ccnc1[N+](=O)[O-])NCCO` [Etanidazole] (20 µM), with 0.988. Take `CCN(CC)CCNC(=O)c1cc(Cl)c(N)cc1OC` [Metoclopramide monohydrochloride] (20 µM): the growth stood at 1.08. Consider `CCN(CC)CCNC(C(=O)OCCC(C)C)c1ccccc1` (centres undefined) [Camylofine chlorhydrate] (20 µM), for which the growth stood at 1.11. With `Cc1cc(C)nc(NS(=O)(=O)c2ccc(N)cc2)n1` [Sulfamethazine sodium salt] (20 µM), the growth was found to be 1.01. Then `C/C(O)=C(\C#N)C(=O)Nc1ccc(C(F)(F)F)cc1` [Teriflunomide] (20 µM), with 0.938; and `NC[C@@H]1O[C@@H](O[C@H]2[C@H](O)[C@@H](O[C@H]3O[C@H](CO)[C@@H](O)[C@H](N)[C@H]3O)[C@H](N)C[C@@H]2N)[C@@H](O)[C@H](O)[C@H]1O` [Kanamycin A sulfate] (20 µM), with 1.05.

As to `CN[C@@H]1[C@H](O)[C@H](NC)[C@H]2O[C@@]3(O)C(=O)C[C@@H](C)O[C@H]3O[C@@H]2[C@H]1O` [Spectinomycin dihydrochloride] (20 µM), the growth was found to be 1.04. Take `CCOC(=O)c1ccc(C#Cc2ccc3c(c2)C(C)(C)CCS3)nc1` [Tazarotene] (20 µM): the growth came to 1.02. Consider `CCCOc1ccc2[nH]c(NC(=O)OC)nc2c1` [Oxibendazol] (20 µM), for which the growth stood at 0.862. In the case of `CCN(CCCc1ccccc1)CCCc1ccccc1` [Alverine citrate salt] (20 µM), the growth amounted to 0.998. On to `CO[C@@H]1[C@@H](OC(N)=O)[C@@H](O)[C@H](Oc2ccc3c(O)c(NC(=O)c4ccc(O)c(CC=C(C)C)c4)c(=O)oc3c2C)OC1(C)C` [Novobiocin sodium salt] (20 µM), for which the growth is 1.07. With `CCOC(N)=O` [Urethane] (20 µM), the growth came to 0.952. Turning to `CCN1CCN(C(=O)N[C@@H](C(=O)N[C@@H]2C(=O)N3[C@@H]2SC(C)(C)[C@@H]3C(=O)O)c2ccccc2)C(=O)C1=O` [Piperacillin sodium salt] (20 µM), the growth was 0. As for `CC1CCc2cc(F)cc3c(=O)c(C(=O)O)cn1c23` (centres undefined) [Flumequine] (20 µM), the figure is 0.015; as for `CO/N=C1\CN(c2nc3c(cc2F)c(=O)c(C(=O)O)cn3C2CC2)CC1CN` (centres undefined) [Gemifloxacin mesylate] (20 µM), 0.00381. Then `C=CCOc1ccc(CC(=O)O)cc1Cl` [Alclofenac] (20 µM), with 0.943; and `C[C@]12CC[C@H]3[C@@H](CCC4=CC(=O)CC[C@@]43C)[C@@H]1CC[C@@H]2C(=O)CO` [Deoxycorticosterone] (20 µM), with 1.18.

For the compound `CCCC(CCC)C(=O)O[C@H]1C[C@H]2CC[C@@H](C1)[N+]2(C)C` [Anisotropine Methylbromide] (20 µM), the growth is 1.04.

Regarding `Cc1cn(-c2cc(NC(=O)c3ccc(C)c(Nc4nccc(-c5cccnc5)n4)c3)cc(C(F)(F)F)c2)cn1` [Nilotinib] (20 µM), the growth was 0.888. For `OCCN1CCN(CC/C=C2/c3ccccc3Sc3ccc(C(F)(F)F)cc32)CC1` [Flupentixol dihydrochloride cis-(Z)] (20 µM), the growth was 1.03. `N#Cc1cc(NC(=O)C(=O)O)c(Cl)c(NC(=O)C(=O)O)c1` [Lodoxamide] (20 µM): the growth stood at 1.02. Regarding `O=P(O)(O)C(Cl)(Cl)P(=O)(O)O` [Clodronate disodium] (20 µM), the growth worked out at 0.99. `CC(=O)N[C@@H](CCC(N)=O)C(=O)O` [Acetyl-L-glutamine] (20 µM): the growth is 1.04. With `CC(=O)N(CC(O)CO)c1c(I)c(C(=O)NCC(O)CO)c(I)c(C(=O)NCC(O)CO)c1I` (centres undefined) [Iohexol] (20 µM), the growth was 1. Take `Cc1cc2nc3c(=O)[nH]c(=O)nc-3n(C[C@H](O)[C@H](O)[C@H](O)CO)c2cc1C` [Riboflavine] (20 µM): the growth amounted to 1.09.

As to `CC(=O)CC(c1ccc([N+](=O)[O-])cc1)c1c(O)c2ccccc2oc1=O` (centres undefined) [Acenocoumarol] (20 µM), the growth is 0.894. Consider `O=C1CCc2ccc(OCCCCN3CCN(c4cccc(Cl)c4Cl)CC3)cc2N1` [Aripiprazole] (20 µM), for which the growth turned out to be 1.06. On to `Nc1nc(/C(=C/CC(=O)O)C(=O)N[C@@H]2C(=O)N3C(C(=O)O)=CCS[C@H]23)cs1` [Ceftibuten] (20 µM), for which the growth amounted to 0.5. With `C=C(CC)C(=O)c1ccc(OCC(=O)O)c(Cl)c1Cl` [Ethacrynic acid] (20 µM), the growth amounted to 1.11.

On to `C[C@H](N[C@@H](CCc1ccccc1)C(=O)O)C(=O)N1CCC[C@H]1C(=O)O` [Enalaprilat dihydrate] (20 µM), for which the growth is 0.89.

Take `O=C1c2ccccc2S(=O)(=O)N1CCCCN1CCN(c2ncccn2)CC1` [Ipsapirone] (20 µM): the growth was 1. On to `Cn1c(=O)c2c(ncn2CC2OCCO2)n(C)c1=O` [Doxofylline] (20 µM), for which the growth amounted to 1.05.
